Activity calls are given as the source filed them. The calls were made as follows: active = hit-call score of the fitted dose curve at least 0.9, where 1 is the maximum; inactive = score below 0.9.
Tests used:
Conditions in all cases: mRNA level, 48 h; actives raise or lower the signal
[1] = read-out: Interleukin 6 Receptor (IL6R), IL6R (gene 3570); experiment: LTEA_HepaRG_IL6R: Life Technologies and Expression Analysis (LTEA) Assay for Interleukin 6 Receptor (IL6R) using HepaRG (AID 2283510)
Outline: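 Readout is IL6R transcript level by TaqMan qRT-PCR, normalized to three housekeeping genes and fitted bidirectionally against 0.5% DMSO controls. Human HepaRG cells received chemicals for 48 h in serum-free induction medium, highest concentration 100 uM.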

[2] = read-out: Potassium channel subfamily K member 1 (KCNK1), KCNK1 (gene 3775); experiment: LTEA_HepaRG_KCNK1: Life Technologies and Expression Analysis (LTEA) Assay for Potassium channel subfamily K member 1 (KCNK1) using HepaRG (AID 2283511)
Outline: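 Gain or loss of KCNK1 mRNA is the read-out, quantified by qRT-PCR against three housekeeping genes after 48 h chemical treatment of human HepaRG liver cells. Concentrations ran from 100 uM downward in half-log steps, vehicle 0.5% DMSO.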

[3] = read-out: JUN Transcription Factor, JUN (gene 3725); experiment: LTEA_HepaRG_JUN: Life Technologies and Expression Analysis (LTEA) Assay for JUN Transcription Factor using HepaRG (AID 2283513)
Outline: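 Cells plated 48 h, medium switched to serum-free induction medium, then dosed 48 h (100 uM top, half-log dilutions, 0.5% DMSO). RNA isolated; JUN measured by qRT-PCR against three housekeeping genes; gain or loss fitted relative to DMSO.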

[4] = read-out: Lipase C (LIPC), LIPC (gene 3990); experiment: LTEA_HepaRG_LIPC: Life Technologies and Expression Analysis (LTEA) Assay for Lipase C (LIPC) using HepaRG (AID 2283514)
Outline: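 Read-out is LIPC transcript level by TaqMan qRT-PCR, normalized to three housekeeping genes, after 48 h chemical treatment of human HepaRG liver cells. Curves span eight concentrations topping at 100 uM; activity in either direction scored relative to 0.5% DMSO.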

[5] = read-out: Lipoprotein lipase (LPL), LPL (gene 4023); experiment: LTEA_HepaRG_LPL: Life Technologies and Expression Analysis (LTEA) Assay for Lipoprotein lipase (LPL) using HepaRG (AID 2283515)
Outline: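 Read-out is LPL transcript level by qRT-PCR, normalized to three housekeeping genes and fitted bidirectionally against the DMSO control. Human HepaRG cells received chemicals for 48 h at up to 100 uM.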

[6] = read-out: MicroRNA 122 (MIR122), gene 406906; experiment: LTEA_HepaRG_MIR122: Life Technologies and Expression Analysis (LTEA) Assay for MicroRNA 122 (MIR122) using HepaRG (AID 2283516); also: the transcript read is the microRNA miR-122
Outline: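 HepaRG plated 48 h, switched to serum-free induction medium, then treated in duplicate for 48 h (100 uM top, half-log steps, 0.5% DMSO vehicle). RNA isolated, qRT-PCR performed, concentration-response fitted both directions relative to DMSO.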

[7] = read-out: matrix metalloproteinase-10 (MMP10), MMP10 (gene 4319); experiment: LTEA_HepaRG_MMP10: Life Technologies and Expression Analysis (LTEA) Assay for matrix metalloproteinase-10 (MMP10) using HepaRG (AID 2283517)
Outline: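 Gain or loss of MMP10 mRNA is fitted relative to the 0.5% DMSO vehicle. The human hepatic line HepaRG receives a 48-hour serum-free exposure, in duplicate, with a maximum concentration of 100 uM.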

MYC, MYC (gene 4609) = experiment: LTEA_HepaRG_MYC: Life Technologies and Expression Analysis (LTEA) Assay for MYC using HepaRG (AID 2283518)
Outline: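 HepaRG, ~100,000 cells/well, collagen I; 48 h plating; serum-free induction medium; 48 h dosing, duplicate, 100 uM top, half-log, 0.5% DMSO; total RNA → qRT-PCR MYC; gain/loss fit vs DMSO.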

[8] = read-out: matrix metalloproteinase-3 (MMP3), MMP3 (gene 4314); experiment: LTEA_HepaRG_MMP3: Life Technologies and Expression Analysis (LTEA) Assay for matrix metalloproteinase-3 (MMP3) using HepaRG (AID 2283519)
Outline: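 HepaRG, human; 48 h dosing, 8 conc. (max 100 uM, half-log), duplicate, 0.5% DMSO. Readout: MMP3 transcript by Fluidigm TaqMan qRT-PCR, ACTB/GAPDH/POLR2A-normalised. Gain or loss fitted vs DMSO.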

[9] = read-out: Paternally Expressed 10 (PEG10), PEG10 (gene 23089); experiment: LTEA_HepaRG_PEG10: Life Technologies and Expression Analysis (LTEA) Assay for Paternally Expressed 10 (PEG10) using HepaRG (AID 2283520)
Outline: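 HepaRG, 48 h post-plating → serum-free induction medium → 48 h chemical exposure (duplicate, 8-pt, max 100 uM, half-log, 0.5% DMSO) → lysis in RLT → TaqMan qRT-PCR for PEG10, ACTB/GAPDH/POLR2A normalisation.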

[10] = read-out: Protein phosphatase 2A (PPP2R4), PTPA (gene 5524); experiment: LTEA_HepaRG_PPP2R4: Life Technologies and Expression Analysis (LTEA) Assay for Protein phosphatase 2A (PPP2R4) using HepaRG (AID 2283522)
Outline: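 Readout is PPP2R4 transcript level by microfluidic qRT-PCR after 48 h chemical treatment of human HepaRG liver cells. Concentrations spanned 100 uM downward in half-log steps; gain or loss of signal was fitted relative to DMSO.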

[11] = read-out: Phosphatase and tensin (PTEN), PTEN (gene 5728); experiment: LTEA_HepaRG_PTEN: Life Technologies and Expression Analysis (LTEA) Assay for Phosphatase and tensin (PTEN) using HepaRG (AID 2283523)
Outline: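 Read-out is PTEN transcript level by multiplexed TaqMan qRT-PCR after 48 h chemical treatment of human HepaRG cultures in serum-free induction medium. Concentrations spanned 100 uM downward in half-log steps, 0.5% DMSO throughout; activity fitted in both directions against vehicle.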

[12] = read-out: solute carrier (SLC22A1), SLC22A1 (gene 6580); experiment: LTEA_HepaRG_SLC22A1: Life Technologies and Expression Analysis (LTEA) Assay for solute carrier (SLC22A1) using HepaRG (AID 2283524);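 as to AC50: differentiated human HepaRG liver cells in serum-free induction medium; TaqMan qRT-PCR normalized to ACTB GAPDH and POLR2A housekeeping genes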
Outline: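 HepaRG (human liver line), 48 h dosing in serum-free induction medium; 8 conc., half-log down from 100 uM, 0.5% DMSO vehicle, duplicates. Endpoint: SLC22A1 mRNA, qRT-PCR, housekeeping-normalized; gain/loss fit vs DMSO.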

[13] = read-out: Pyruvate Dehydrogenase Kinase 4 (PDK4), PDK4 (gene 5166); experiment: LTEA_HepaRG_PDK4: Life Technologies and Expression Analysis (LTEA) Assay for Pyruvate Dehydrogenase Kinase 4 (PDK4) using HepaRG (AID 2283525)
Outline: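 In this multiplexed human HepaRG expression assay, cells are treated 48 h with test chemicals across an eight-point range starting at 100 uM. PDK4 mRNA changes, normalized to ACTB/GAPDH/POLR2A, are fitted in both directions relative to vehicle.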

[14] = read-out: NAD(P)H dehydrogenase [quinone] 1 (NQO1), NQO1 (gene 1728); experiment: LTEA_HepaRG_NQO1: Life Technologies and Expression Analysis (LTEA) Assay for NAD(P)H dehydrogenase [quinone] 1 (NQO1) using HepaRG (AID 2283526)
Outline: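 HepaRG, 48 h post-plating → serum-free induction medium → test chemical 48 h (duplicate, 100 uM top, half-log x8, 0.5% DMSO) → RNA isolation → qRT-PCR, ACTB/GAPDH/POLR2A normalization; bidirectional curve fit vs DMSO baseline.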

[15] = read-out: Nuclear factor erythroid 2-related factor 2 (Homo sapiens) (UniProt Q16236); experiment: LTEA_HepaRG_NFE2L2: Life Technologies and Expression Analysis (LTEA) Assay for Nuclear factor erythroid 2-related factor 2 (NFE2L2) Transcription Factor using HepaRG (AID 2283527)
Outline: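 Transcript level of NFE2L2 is the read-out, measured by microfluidic TaqMan qRT-PCR and normalized to three housekeeping genes. Human HepaRG cultures received test chemical for 48 h at up to 100 uM in half-log steps. Gain or loss of signal is fitted relative to 0.5% DMSO.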

[16] = read-out: succinate dehydrogenase complex iron sulfur subunit B (SDHB), SDHB (gene 6390); experiment: LTEA_HepaRG_SDHB: Life Technologies and Expression Analysis (LTEA) Assay for succinate dehydrogenase complex iron sulfur subunit B (SDHB) using HepaRG (AID 2283528)
Outline: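 HepaRG, 48 h exposure, 8-pt half-log series from 100 uM in 0.5% DMSO, duplicates. Readout: SDHB mRNA by Fluidigm qRT-PCR vs housekeeping genes; bidirectional fit relative to DMSO.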

[17] = read-out: Signal transducer and activator of transcription 3 (Homo sapiens) (UniProt P40763); experiment: LTEA_HepaRG_STAT3: Life Technologies and Expression Analysis (LTEA) Assay for Signal transducer and activator of transcription (STAT3) using HepaRG (AID 2283529)
Outline: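 Read-out is STAT3 mRNA level by qRT-PCR, normalized to three housekeeping genes, in human HepaRG liver cells treated for 48 h. Concentrations ran from 100 uM downward in half-log steps; curves were fitted for gain or loss relative to 0.5% DMSO.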

[18] = read-out: solute carrier (SLCO1B1), SLCO1B1 (gene 10599); experiment: LTEA_HepaRG_SLCO1B1: Life Technologies and Expression Analysis (LTEA) Assay for solute carrier (SLCO1B1) using HepaRG (AID 2283530)
Outline: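 HepaRG, serum-free induction medium, 48 h dosing, 8-pt half-log from 100 uM, 0.5% DMSO vehicle, duplicates. Readout: SLCO1B1 mRNA, qRT-PCR, ACTB/GAPDH/POLR2A normalization; up or down fit vs DMSO.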

Measured: AC50

Chain of Signal transducer and activator of transcription 3 (Homo sapiens) (P40763 whole entry, looked up): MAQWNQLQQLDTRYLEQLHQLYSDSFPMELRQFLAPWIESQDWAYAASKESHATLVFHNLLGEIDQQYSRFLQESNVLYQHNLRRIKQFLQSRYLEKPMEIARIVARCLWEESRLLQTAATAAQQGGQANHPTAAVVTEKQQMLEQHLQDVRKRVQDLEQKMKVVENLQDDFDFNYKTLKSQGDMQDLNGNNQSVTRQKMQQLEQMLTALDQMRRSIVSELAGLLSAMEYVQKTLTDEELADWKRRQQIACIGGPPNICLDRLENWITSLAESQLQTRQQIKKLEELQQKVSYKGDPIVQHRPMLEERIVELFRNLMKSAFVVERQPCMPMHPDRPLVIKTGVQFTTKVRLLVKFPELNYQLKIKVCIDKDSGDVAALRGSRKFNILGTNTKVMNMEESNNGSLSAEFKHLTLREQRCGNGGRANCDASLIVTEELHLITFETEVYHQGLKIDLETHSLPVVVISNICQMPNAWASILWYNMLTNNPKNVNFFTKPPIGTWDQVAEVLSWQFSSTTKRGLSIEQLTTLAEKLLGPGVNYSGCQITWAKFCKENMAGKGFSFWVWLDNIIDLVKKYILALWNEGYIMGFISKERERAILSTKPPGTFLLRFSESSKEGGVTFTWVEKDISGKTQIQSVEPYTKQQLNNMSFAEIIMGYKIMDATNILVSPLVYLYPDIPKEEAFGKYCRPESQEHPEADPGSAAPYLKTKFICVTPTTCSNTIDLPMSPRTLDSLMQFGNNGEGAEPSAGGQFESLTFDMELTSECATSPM
Chain of Nuclear factor erythroid 2-related factor 2 (Homo sapiens) (Q16236 whole entry, looked up): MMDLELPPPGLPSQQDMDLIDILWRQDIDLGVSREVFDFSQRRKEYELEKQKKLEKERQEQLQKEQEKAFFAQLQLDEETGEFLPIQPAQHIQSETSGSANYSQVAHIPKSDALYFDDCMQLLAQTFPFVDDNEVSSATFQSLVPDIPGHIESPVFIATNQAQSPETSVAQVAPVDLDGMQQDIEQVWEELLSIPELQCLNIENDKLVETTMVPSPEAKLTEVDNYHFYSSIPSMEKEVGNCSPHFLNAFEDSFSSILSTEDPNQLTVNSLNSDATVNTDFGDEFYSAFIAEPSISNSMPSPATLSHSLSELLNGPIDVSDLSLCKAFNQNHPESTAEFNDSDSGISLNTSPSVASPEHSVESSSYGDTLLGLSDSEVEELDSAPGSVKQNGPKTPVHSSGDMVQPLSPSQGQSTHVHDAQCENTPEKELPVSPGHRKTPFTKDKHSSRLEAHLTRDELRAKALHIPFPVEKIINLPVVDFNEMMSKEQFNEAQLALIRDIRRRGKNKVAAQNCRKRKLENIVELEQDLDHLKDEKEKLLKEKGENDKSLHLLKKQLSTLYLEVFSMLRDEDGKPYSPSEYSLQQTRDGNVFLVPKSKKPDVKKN

c1ccc(OP(Oc2ccccc2)Oc2ccccc2)cc1
inactive: all assays above

CCCCCCCc1ccc(O)cc1
inactive: all assays above

CCCCN(CCCC)N=O
inactive: all assays above

CSC(C)(C)C=NO
not listed: [1]
inactive: all other assays above

CC(Cl)(Cl)C(=O)O
inactive: all assays above

O=[N+]([O-])c1ccc(Cl)c(Cl)c1
inactive: all assays above

CCCN(CCC)c1c([N+](=O)[O-])cc(C(C)C)cc1[N+](=O)[O-]
active: [5] 12.5 µM | [9] 43.3 µM | [12] 77.4 µM | [13] 20.9 µM
inactive: all other assays above

Nc1cc2c3c(c1)C(c1ccccc1)=N[C@@H](NC(=O)c1cccnc1)C(=O)N3CC2
inactive: all assays above

O=P(Oc1ccccc1)(Oc1ccccc1)Oc1ccccc1
active: [12] 50 µM | [13] 28.4 µM | [15] 21.2 µM
inactive: all other assays above

c1ccc2c(c1)Nc1ccccc1S2
active: [5] 65 µM | [9] 77.1 µM
inactive: all other assays above

COCCOCCO
inactive: all assays above

CCOP(=S)(Oc1ccc([N+](=O)[O-])cc1)c1ccccc1 (configuration not stated)
active: [11] 0.0422 µM | [15] 37.9 µM
not listed: [14] | [18]
inactive: all other assays above

[N-]=[N+]=[N-]
active: [4] 81.1 µM | [5] 72.3 µM | MYC, MYC (gene 4609) 80 µM | [13] 71.7 µM | [16] 50 µM
inactive: all other assays above

ClC(Cl)(Cl)c1ccccc1
not listed: [15]
inactive: all other assays above

CC(Cc1ccc(OCC(=O)O)cc1)NCC(O)c1csc(C(F)(F)F)n1 (configuration not stated)
active: [9] 0.0862 µM
inactive: all other assays above

O=C(O)C(Cl)Cl
inactive: all assays above

c1nc[nH]n1
active: [2] 0.116 µM | [7] 15.8 µM | MYC, MYC (gene 4609) 0.104 µM | [8] 0.0899 µM | [14] 0.106 µM
inactive: all other assays above

CCCCc1ccccc1
inactive: all assays above

Cc1ccc(N)cc1N
active: [13] 36.3 µM
inactive: all other assays above

Cc1ccc(O)cc1C
not listed: [15]
inactive: all other assays above

CC(C)(C)c1ccc(O)cc1
active: [6] 0.197 µM
not listed: [15]
inactive: all other assays above

CCCCN(CCCC)SN(C)C(=O)Oc1cccc2c1OC(C)(C)C2
inactive: all assays above
